Compound activity as filed in PubChem BioAssay.
Shiga inhibitor – Shiga toxin inhibition. Vero cells, Shiga toxin protein synthesis inhibition reporter. inhibition, % at 38.7 µM. 290,000 tested, 9.2% active. AID 2315; in the data active means inhibition mostly above about 28%, no sharp cut-off; inactive means mostly below about 43%; further: 0% is about no effect
Giardia FBPA inh – blocks Giardia fructose-bisphosphate aldolase activity. A8B2U2. purified Giardia FBPA. Potency, µM (doses to about 59.6 µM), for the others: top-dose activity, negative = inhibition, actives largely listed as inhibitors. 290,000 tested, 0.71% active; further: potency means the concentration at half of the fitted maximal effect; on the % scale 0 is the no-effect control and ±100 the full control effect; nearly all actives have a fitted effect of over 55% in size
Target sequence (A8B2U2 whole entry, looked up): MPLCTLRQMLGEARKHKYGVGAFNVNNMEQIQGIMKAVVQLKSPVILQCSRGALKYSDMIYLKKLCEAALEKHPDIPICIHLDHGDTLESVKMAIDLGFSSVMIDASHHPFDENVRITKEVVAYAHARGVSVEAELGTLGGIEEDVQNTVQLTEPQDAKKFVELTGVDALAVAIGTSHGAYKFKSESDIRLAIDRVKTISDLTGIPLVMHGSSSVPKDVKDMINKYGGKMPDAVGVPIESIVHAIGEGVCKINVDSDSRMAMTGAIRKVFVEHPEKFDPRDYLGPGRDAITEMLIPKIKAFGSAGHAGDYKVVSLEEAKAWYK
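Giardia FBPA (40 nM reagent) was preincubated 10 min at RT with compound (up to 57.5 uM final), then substrate plus GAPDH/TPI/NAD/arsenate coupling system with diaphorase/resazurin was added; resorufin fluorescence (525/598 nm) was read after 20 min.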
LmPK inhibitor – blocks Leishmania mexicana pyruvate kinase activity; AID 1721; Q27686; purified LmPK, Kinase-Glo ATP luminescence, 1 h; 290,000 tested, 0.37% active; Potency, µM (highest dose often 57.5 µM), for inactives: at the highest dose activity change, negative = inhibition, most hits filed as inhibitors; further: potency means the concentration at half of the fitted maximal effect; on the % scale 0 is the no-effect control and ±100 the full control effect
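ATP generated from ADP (0.1 mM) and PEP (0.5 mM) by 0.1 nM LmPK over 1 h at room temperature (pH 7.2 imidazole buffer) was detected by coupled luciferase luminescence. Values were normalized to uninhibited and no-enzyme wells.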
Tb PYK inh – blocks Trypanosoma brucei pyruvate kinase; Q57TT1; TbPYK enzyme, Kinase-Glo Plus ATP luminescence, 45 min; Potency, µM (top dose mostly 76.8 µM), without a hit: top-dose activity, negative = inhibition, hits mostly inhibitors; 410,000 tested, 0.12% active; further: potency means the concentration at half of the fitted maximal effect; on the % scale 0 is the no-effect control and ±100 the full control effect; nearly all actives have a fitted effect of over 50% in size
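Luminescent Kinase-Glo Plus end-point after 45 min room-temperature reaction of T. brucei pyruvate kinase started with 130 uM ADP (final). Buffer TEA 50 mM pH 7.2 with KCl, MgCl2, BSA, Tween-20; titration-based qHTS with fitted concentration-effect curves.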
Cycloheximide cs – affects cycloheximide protein synthesis inhibition readout, counter-screen | cell reporter, cycloheximide protein synthesis inhibition counterscreen | max response, % | 300,000 tested, 12% active; in the data active means max response mostly above about 13%, no sharp cut-off; inactive means mostly below about 14%; further: read at 38.3 µM for the half of the compounds with a filed dose; 0% is about no effect
RE007 growth inh – less growth of the S. pombe RE007 Vpr strain | S. pombe RE007 Vpr strain, BacTiter-Glo ATP luminescence, 24 h | Potency, µM (top dose mostly 92.2 µM), for the others: at the top dose activity change, negative = less growth, most hits filed as inhibitors | 360,000 tested, 0.21% active; active means well fitted falling curve with a large enough effect; inconclusive means small, poorly fitted or top-dose-only effect; inactive means no such curve, though single readings can be large or run the other way; further: potency means the concentration at half of the fitted maximal effect; on the % scale 0 is the no-effect control and ±100 the full control effect; nearly all actives have a fitted effect of over 50% in size
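Fission yeast RE007 carrying one integrated HIV-1 vpr copy, seeded at OD 0.01 in PMG+AL medium with 23 nL pinned compound. Grown 24 h at 30 degrees; viability read by BacTiter-Glo luminescence after 5 min.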
* hit, by the source's call; ? = inconclusive; / = no result shown; + = active, no number; [ ] = dose if it differs, or a comment. This excerpt belongs to a sample that is enriched for hits. Unless noted, the call rests on the fitted dose curve; in most records, active means well fitted curve in the direction sought with a large enough effect; inconclusive means small, poorly fitted or top-dose-only effect, or another doubt; inactive means no such curve, though single readings can be large; an effect the other way counts as inactive or inconclusive.

SMILES	Shiga inhibitor	Giardia FBPA inh	LmPK inhibitor	Tb PYK inh	Cycloheximide cs	RE007 growth inh
CC(=O)c1sc2c(c1C)c(=O)n(-c1ccc(Cl)cc1)c(=O)n2Cc1ccc(Cl)cc1	/	/	/	0.0%	/	/
C=CCn1c(-c2cccn(Cc3ccccc3)c2=O)n[nH]c1=S	-3.5	?	2.4%	?	-0.5	8.3%
CCOC(=O)c1sc(NC(=O)c2cccs2)cc1C	141.4*	-3.2%	?	1.1%	31.7*	-21.1%
O=C(CSc1nnc(NC(=O)c2ccc(F)cc2)s1)NCc1ccco1	44.9*	/	-5.1%	-3.6%	28.8*	6.9%
O=C(c1csnn1)N1CCC2(CCCN(C(c3ccccc3)c3ccccc3)C2)CC1	/	-2.4%	/	-7.2%	/	/
CCCC[C@H](CC)CN1CN(C[C@@H](CC)CCCC)CC(C)(N)C1	/	3.2%[21.7 µM]	/	5.0%[33.2 µM]	/	/
COc1ccc(C(=O)NCc2cccnc2)cc1S(=O)(=O)N1CCOCC1	0.5	0.6%	-0.3%	-5.4%	-1.1	6.8%
CN(C)S(=O)(=O)c1ccc2c(c1)nnn2CCNC(=O)Nc1ccc(Cl)cc1	/	/	/	0.8%	/	/
O=C(CNC(=O)c1ccccn1)N=Nc1c(O)[nH]c2ccccc12	47.1*	9.5%	4.3%	-0.6%	22.2	-3.7%
Cc1cc2oc(=O)cc(CN3CCCC3)c2cc1C	/	/	/	-12.6%	/	0.8%
Cc1cc(C(=O)COc2ncnc3sccc23)c(C)n1C	133.7*	-3.2%	-2.7%	-5.4%	31.2*	13.3%
Cc1cc[n+](-c2[nH]c(=O)sc2/C=N/N=C(\[O-])c2ccccc2)cc1	68.3*	?	1.9%	-4.7%	49.0*	4.7%
CCCOc1ccc(C(=O)CCN2CCN(C(=O)OCC)CC2)cc1	-8.1	-2.0%	-2.9%	-17.3%	-2.3	31.6µM*
COc1cccc(CNC(=O)C2CCN(C(=O)c3sccc3-n3cccc3)CC2)c1	/	/	/	-2.8%	/	/
c1csc(CNc2ncncc2-c2ccc3c(c2)OCO3)c1	/	-4.3%	/	/	/	/
O=C(Nc1ccc(Cl)cc1)c1csc(-c2ccccc2)n1	5.3	-11.3%	2.0%	-9.8%	7.8	8.8%
CCOC(=O)c1cnc2sc3c(n2c1=O)CCCC3	92.5*	1.5%	-3.0%	-10.4%	42.7*	-28.3%
O=C(Nc1cc2c(cc1Cl)OCCCO2)c1ccco1	105.2*	3.3%	-1.0%	2.3%	79.9*	-8.4%
Fc1ccc(-n2nnc(-c3cccnc3)n2)cc1	70.3*	8.2%	-18.0%	-2.2%	41.8*	-11.9%
O=C(CCC1CCCN(C(=O)c2ccc3cc[nH]c3c2)C1)NCc1ccc(F)c(F)c1 (centres undefined)	29.6*	2.8%	-3.5%	1.2%	29.4*	7.3%
COc1ccc(CCNC(=O)Cn2c(=O)nc(-c3ccccc3)c3cc(Cl)ccc32)cc1OC	/	/	/	-16.9%	/	/
O=C(NC(=S)Nc1cc(-c2nc3ccccc3[nH]2)ccc1Cl)c1ccc2c(c1)OCO2	78.1*	0.2%	-10.0%	-1.5%	69.8*	3.3%
Cc1ccc(NC(=O)C(Nc2cccc(C)c2)c2ccccc2)cc1 (centres undefined)	-82.7	-15.0%	-3.4%	2.0%	22.5*	15.5%
CC(=O)Nc1ccc(C(=O)NCC(c2ccco2)N(C)C)cc1 (centres undefined)	/	/	/	-0.2%	/	-11.7%
CC(=O)/C(=N/Nc1ccc(C)cc1)Sc1nnc(CCc2ccccc2)n1-c1ccccc1	-9.1	-5.8%	-2.3%	-9.4%	-1.3	6.1%
SMILES	Shiga inhibitor	Giardia FBPA inh	LmPK inhibitor	Tb PYK inh	Cycloheximide cs	RE007 growth inh
COc1ccc([C@]23Cc4ccccc4C(O2)c2c(c4ccc(OC)cc4oc2=O)O3)cc1	+	-5.4%[12.9 µM]	-10.1%[11.5 µM]	/	37.8*	/
C/C(=N\NC(=O)c1cccs1)c1ccncc1	107.1*	5.9%	0.5%	-1.1%	35.9*	-8.7%
O=C(Cn1cc(SCc2cccc(F)c2)c2ccccc21)N1CCCC1	/	/	/	-16.9%	/	/
CCOC(=O)c1cc(-c2ccccc2)sc1N	58.6*	-7.6%	1.8%	-18.7%	36.5*	-7.1%
O=C(Nc1nc2c(Br)cccc2s1)C1CC1	11.3	-9.2%	0.9%	-5.8%	18.2*	?
COCCCNC(=O)CCC(=O)Nc1ccc2nc(N3CCOCC3)cc(C)c2c1	-2.5	0.4%	0.9%	11.1%	1.4	1.3%
Nc1ccc(N2CCN(c3ncc(C(F)(F)F)cc3Cl)CC2)c(C(F)(F)F)c1	/	/	/	5.2%	/	/
Cc1ccc(NC(=O)Cn2cnc3c(oc4ccccc43)c2=O)cc1Cl	/	/	/	0.1%	/	/
CCOC(=O)N1CCC(NC(=O)c2cnn(-c3ccc(C)cc3)c2-n2cccc2)CC1	/	/	/	-4.7%	/	/
COc1ccc(Cl)cc1NC(=O)CSc1nc(=O)n(Cc2ccco2)c2c1CCC2	/	/	/	-9.8%	/	/
N/C(=N\OC(=O)c1ccc2c(c1)OCO2)c1cccnc1	58.3*	1.4%	25.1µM*	-23.0%	20.6*	?
COc1ccc(C(=O)NCC(c2cccnc2)N2CCN(c3ccc(F)cc3)CC2)cc1 (centres undefined)	/	/	/	-0.7%	/	/
CCCc1nnc(NC(=O)Cc2coc3ccc(C(C)C)cc23)s1	/	/	/	-1.9%	/	/
O=C(O)c1ccccc1Nc1ccccc1C(=O)O	-8.0	-5.0%	-1.6%	-2.8%	1.5	5.2%
O=C(CN1C(=O)S/C(=C\c2ccccc2)C1=O)NCCCn1ccnc1	-4.9	/	-10.8%	-11.4%	-10.8	1.9%
COc1cc(SC)ccc1C(=O)Nc1ccc2c(c1)CCC2	95.8*	-2.0%	0.2%	-12.8%	30.5*	-9.6%
COC(=O)c1ccc(OC)c(CN2C(=O)N(c3ccc(C(C)=O)cc3)S(=O)(=O)c3ccccc32)c1	/	/	/	1.3%	/	/
c1ccc(C2CC(c3cccs3)=NN2c2ccccc2)cc1 (centres undefined)	94.1*	0.3%	-4.6%	-9.2%	33.2*	1.3%
O=C(Nc1ccccc1)O/N=C/c1ccccc1Cl	63.9*	-3.5%	-0.9%	5.1%	54.4*	-7.5%
O=C(/C=C/c1ccccc1)CC(=O)c1ccccc1O	26.6*	-2.6%	-0.8%	-1.4%	25.4*	-3.8%
CCCNC(=O)Cn1c(=O)cc(C)c2c(C)nn(-c3cccc(F)c3)c21	/	/	/	-2.0%	/	/
